High-throughput results (PubChem BioAssay)
Only some compounds are listed: those with a hit (about 1.5% of all), similar ones and a draw of the others.
AID504770 – growth inhibitors of E. coli YBA685 in a screen for V. cholerae RctB (chromosome II replication) inhibitors | E. coli YBA685 rctB-dependent plasmid, OD600 growth, 3 h; active compounds read low | z-score (concentration not given with the values) | 0.27% of 130,000 active; in the data active means z-score below about -2, passing the limit was not always enough
Mtb MbtI inh – MbtI salicylate synthase inhibition; P9WFX0; purified MbtI enzyme, fluorescence intensity read-out; inhibition, % (no concentration beside the values); 0.89% of 100,000 active; in the data active means inhibition mostly above about 56%, no sharp cut-off; inactive means mostly below about 77%
Polio RdRp inh – poliovirus RNA polymerase inhibition; poliovirus polymerase elongation, fluorescence polarization; active compounds read low; % elongation, % (compound at 16.7 µg/mL); 0.66% of 150,000 active; AID 588519; in the data active means % elongation below about 90%
MenB inh – inhibitors of Mycobacterium tuberculosis MenB enzyme; MenB enzyme assay, absorbance read-out; inhibition, % (concentration not given with the values); 0.43% of 100,000 active; AID 540299; in the data active means inhibition above about 21%, passing the limit was not always enough
Target sequence (P9WNP5 whole entry, looked up): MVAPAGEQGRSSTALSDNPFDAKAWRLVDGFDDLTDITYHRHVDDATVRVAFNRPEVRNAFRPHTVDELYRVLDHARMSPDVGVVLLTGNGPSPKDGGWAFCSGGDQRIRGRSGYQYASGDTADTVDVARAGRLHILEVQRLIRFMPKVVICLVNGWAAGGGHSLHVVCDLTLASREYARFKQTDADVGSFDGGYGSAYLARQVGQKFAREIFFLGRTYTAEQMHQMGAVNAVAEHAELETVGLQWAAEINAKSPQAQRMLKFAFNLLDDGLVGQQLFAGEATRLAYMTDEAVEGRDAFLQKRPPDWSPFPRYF
Large screens that a line does not name were inactive; ! = not active in a repeat.

Cc1cc(N)c(N)cc1C	none
N#CCCn1cc(/C=C2\NC(=S)N(c3ccccc3)C2=O)c(-c2ccccc2)n1	none
O=C(CCC(=O)c1cccs1)Nc1ccc(OCc2ccccc2)cc1	none (no result: MenB inh)
O=C1CS/C(=N\c2nccs2)N1	AID504770 -2.8
Cc1cc(C)c(O)c(N)c1	Mtb MbtI inh 101.0
CCCn1c(=O)c2ccccc2n2c(=S)[nH]nc12	Mtb MbtI inh 74.7
CC(=O)[O][Hg][c]1ccccc1	AID504770 -5.2
Nc1c2ccccc2nc2ccccc12 (tested in a mixture with another compound)	none
O=c1c2c(F)c(F)c(F)c(F)c2on2c3c(cc12)CCCC3	Polio RdRp inh 87
CC1Cc2ccccc2N1C(=O)C1CCN(S(=O)(=O)c2ccc(-n3cnnn3)cc2)CC1 (stereo not given)	MenB inh 39
Cc1nnc(SCc2ccc(C(=O)c3ccc(F)cc3)cc2)[nH]c1=O	none (no result: Mtb MbtI inh, Polio RdRp inh, MenB inh)
Brc1ccc(CNc2ccc3cn[nH]c3c2)s1	Polio RdRp inh 58.0
CN(CC(=O)Nc1ccc(F)cc1)C(=O)CSc1ccc2c(c1)OCCO2	Mtb MbtI inh 98.5
O=c1[nH]c(CN(CCO)Cc2nc3sccc3c(=O)[nH]2)nc2sccc12	none
CCC(C)c1ccc(C2=Nn3c(nnc3C(C)C)SC2)cc1 (stereo not given)	Polio RdRp inh 74.0
c1ccc(-c2ccc(-c3ccccn3)nc2)nc1	AID504770 -2.4 (no result: Mtb MbtI inh, Polio RdRp inh, MenB inh)
CC(=O)Nc1ccc(N=NN2CCCCC2)cc1	AID504770 -2.5
O=C1OC(c2ccccc2)=C/C1=C/c1ccccc1	none (no result: Mtb MbtI inh, Polio RdRp inh, MenB inh)
c1ccc2sc(COc3ncnc4sccc34)nc2c1	none
O=C(O)c1ccc(CN2CCc3ccccc3C2)cc1	none
COCc1nnc(NC(=O)Cc2ccccc2)s1	none (no result: Mtb MbtI inh)
CCO/C=C1/C(=O)N(Cc2ccc(OC)cc2)C(=O)c2ccccc21	Polio RdRp inh 36
CCCOc1ccc(-c2nc(NCCN)c3ccccc3n2)cc1	AID504770 -3 (no result: Mtb MbtI inh, Polio RdRp inh, MenB inh)
COc1ccc(NC(=O)CSc2nnc(N)s2)cc1	none (no result: AID504770, Mtb MbtI inh, MenB inh)
CCOC(=O)c1c(N)sc(N)c1C(=O)OCC	Mtb MbtI inh 97
CCN(CC)CCNC(=O)c1ccc2c(=O)n3nc(Nc4ccccc4)sc3nc2c1	Polio RdRp inh 81 (no result: AID504770, Mtb MbtI inh, MenB inh)
CO/N=C1\CN(c2nc3c(cc2F)c(=O)c(C(=O)O)cn3C2CC2)CC1CN (stereo not given)	AID504770 -3.6 (no result: Mtb MbtI inh)
CCOC(=O)c1c(NC(=O)c2cc(-c3cccc(OC)c3)on2)sc(C)c1C	none
O=c1c2ccccc2[se]n1-c1ccccc1	Mtb MbtI inh 103.2 (no result: AID504770)
CC1CCCC(C)N1C(=O)c1ccccc1NS(=O)(=O)c1ccc(F)cc1 (stereo not given)	none (no result: MenB inh)
CC1CCN(Cc2ccc(NC(=O)Nc3cn(C)c(=O)c4ccccc34)cc2)CC1	none
CS(=O)(=O)c1ccc2nc(NC(=O)COc3ccccc3)sc2c1	none
CN(C)c1ccc(NC(=O)Cn2c(SCc3ccccc3F)nc3cccnc32)cc1	Polio RdRp inh 19 (no result: AID504770, Mtb MbtI inh, MenB inh)
COc1ccc(C(=O)N2CC(C)CC(C)C2)cc1 (stereo not given)	none
O=C(NC1(O)C(=O)c2ccccc2C1=O)c1ccccn1	Polio RdRp inh 54.0
CSc1c[nH]n(-c2ccccc2)c(=O)c1=O	Mtb MbtI inh 78
CCCCc1c(C(=O)O)cccc1C(=O)O	MenB inh 26.6
CCCc1ccc(OCC(=O)Nc2scc(-c3cccs3)c2C(=O)OC)cc1	Polio RdRp inh 74 (no result: AID504770, Mtb MbtI inh, MenB inh)
COCCn1c(O)c(C(C)=NCC(C)(C)N2CCOCC2)c(=O)[nH]c1=S	none
CN(C)C(=S)Nc1nc2ccccc2s1	Mtb MbtI inh 71
COC(=O)c1cc2c(ccn2-c2ccc(F)cc2)n1CC(=O)c1ccc(OC)cc1	none
Cc1cccc(-c2nnc(C3CCN(S(=O)(=O)Cc4ccccc4)CC3)o2)c1	Mtb MbtI inh 72
CCOC(=O)C(C#N)C(=O)c1ccc(N)cc1 (stereo not given)	Polio RdRp inh 80 (no result: Mtb MbtI inh)
CC1=C(O)C(=O)C=C2C1=CC=C1[C@@]2(C)CC[C@@]2(C)[C@@H]3C[C@](C)(C(=O)O)CC[C@]3(C)CC[C@]12C	Mtb MbtI inh 103
COCc1[nH]c(=S)[nH]c(=O)c1Cc1c(F)cccc1Cl	none
Nc1nc2ccccc2n1Cc1ccc(Cl)c(Cl)c1	AID504770 -4.2 (no result: Mtb MbtI inh)
Cc1ccc(Cn2ccsc2=NC(=O)COC(=O)C2CC2)cc1	none
CCC(Sc1nc2c(c(=O)[nH]1)CCC2)C(=O)Nc1cccc(OC)c1 (stereo not given)	Mtb MbtI inh 96
CCN(Cc1ccncc1)Cn1c(=S)oc2ccccc21	Mtb MbtI inh 74.8
Cc1c(C(=O)CN2C(=O)COc3ccc(Cl)cc32)c2ccccc2n1C	none
O=C(NCCN1CCOCC1)c1nc(-c2ccc(Cl)cc2)n2c1CCCCC2	AID504770 -2.6
COC(=O)C(C#N)=C(SC)SC	Mtb MbtI inh 83
COC(=O)c1cc2cccc(OC)c2oc1=O	none
CC(C)NC(=S)N/N=C/c1cccc(O)c1	none
O=c1c(Cl)c(Nc2ccc(F)cc2)cnn1-c1ccccc1	Polio RdRp inh 84
COc1ccc(CCNC(=O)Cn2cnc3c(cnn3-c3ccccc3)c2=O)cc1OC	AID504770 -3.6 (no result: Mtb MbtI inh, Polio RdRp inh, MenB inh)
CN(C)/C=C1/C=C(c2ccccc2)OC1=S	Mtb MbtI inh 79.9
COc1cccc(NC(=O)Cn2ccc3c(OC)cccc3c2=O)c1	none
CC1=C/C(=C/N(C)c2ccccc2)C(=O)S1	none
COc1ccc2[nH]c(=O)c(CN(CCO)S(=O)(=O)c3ccc(Cl)c(C(F)(F)F)c3)cc2c1	MenB inh 32.5
CCN1C(=O)C(=Cc2ccc(-c3ccc(Br)c(Cl)c3)o2)C(=O)N(CC)C1=S	Mtb MbtI inh 90
CC(=O)Nc1nc(NC(C)=O)n(-c2ccccc2)n1	none
O=C(NCc1ccco1)C(c1ccccc1)N(Cc1ccco1)C(=O)Cn1nnc2ccccc21 (stereo not given)	MenB inh 34.4
c1ccc(N=c2[n-][n+](-c3ccccc3)cn2-c2ccccc2)cc1	Polio RdRp inh 85 (no result: Mtb MbtI inh)
Nn1c(SCCOc2ccccc2)nnc1-c1ccccc1	Polio RdRp inh 79
CCOC(=O)c1c(NC(=O)c2cc(-c3ccc(OC)cc3)on2)sc(C)c1C	Polio RdRp inh 84.0 (no result: AID504770, Mtb MbtI inh, MenB inh)
O=C(CSc1nnc(-c2cccnc2)o1)NCCc1ccccc1	none
O=C(O)CCCN1C(=O)CNC1=O	none
CN(C)[C@@H]1C(=O)C(C(N)=O)=C(O)[C@@]2(O)C(=O)C3=C(O)c4c(O)cccc4[C@@](C)(O)[C@H]3C[C@@H]12	AID504770 -3.2
Cc1cc(NS(=O)(=O)c2ccc(N3C(=O)C=CC3=O)cc2)no1	Mtb MbtI inh 93.0
Cn1ccnc1SCC(=O)Nc1ccc(S(=O)(=O)Nc2ncccn2)cc1	none
CC1(C)CC(=NO)CC(C)(C)[NH+]1[O-] (stereo not given)	none
Cc1ccccc1CN1C(=O)/C(=C\c2ccc(C(=O)NCc3ccco3)cc2)Sc2ccccc21	none
O=C(Cn1c2ccc(F)cc2c2nc3n(c(=O)c21)CCS3)N1CCCC1	MenB inh 30
COC(=O)C1(CCSC)NC(c2ccc(N(C)C)cc2)C2C(=O)N(C)C(=O)C21 (stereo not given)	none
COc1cc(OC)c(NC(=O)Cn2ncc3c(=O)oc4ccc(C)cc4c32)cc1Cl	none
CC1CCC(C(=O)NC(C(=O)NC2CCN(Cc3ccccc3)CC2)C(C)C)CC1 (stereo not given)	none (no result: Mtb MbtI inh, Polio RdRp inh, MenB inh)
CCOC(=O)c1ccc(CC2S/C(=N/N=C/c3ccc(O)cc3)NC2=O)cc1 (stereo not given)	none
O=C(COc1ccc(Cl)cc1)Nc1sc2c(c1C(=O)Nc1cccc(Cl)c1)CCCC2	Polio RdRp inh 81.0 (no result: AID504770, Mtb MbtI inh, MenB inh)
CCN(C(=O)Cn1c(=O)oc2cc(Cl)ccc21)c1cccc(C(F)(F)F)c1	Polio RdRp inh 82.0 (no result: AID504770, Mtb MbtI inh, MenB inh)
CCN(CC)CCOC(=O)c1ccc(NC(=O)c2cc3cc(OC)ccc3oc2=O)cc1	none (no result: AID504770, Mtb MbtI inh, MenB inh)
